Results taken from PubChem BioAssay (NCI).
This is part of a sample that, as a whole, favours compounds with a hit. Of some 79,000 tested, about 15% had one in any assay. Unmarked numbers belong to inactive results. Calls of active or inactive are those of the source. Rule as the data show it: active = growth inhibition above about 70%; inactive = the rest.

Experiment: NCI Yeast Anticancer Drug Screen. Data for the rad14 strain (AID 159);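 also: 0% = growth of vehicle-treated control cultures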
Conditions: S. cerevisiae rad14 strain growth inhibition, stronger effect = higher value
Experimental: Growth inhibition of yeast strains with defined genetic alterations is measured as a screen for potential anti-cancer activity. Selected strains with alterations in DNA damage repair or cell cycle control were exposed to compounds and growth inhibition was measured relative to vehicle treated controls. The strain used in this assay is rad14

SMILES | growth inhibition (at 1.2 µM) | growth inhibition (at 3.7 µM) | growth inhibition (at 11.0 µM) | growth inhibition (at 33.0 µM) | growth inhibition (at 100.0 µM)
Cc1ccc(SSc2ccc(C)cc2[N+](=O)[O-])c([N+](=O)[O-])c1 | -6% | -10% | 10% | 74% (active) | 85% (active)
CCCCCC(=O)C(C)(c1nc2n(c1O)/C(=N/C(=O)Nc1ccc(Cl)cc1)N=N2)c1nc2n(c1O)/C(=N/C(=O)Nc1ccc(Cl)cc1)N=N2 | -1% | 2% | -2% | 4% | 50%
Oc1ccc(Br)cc1C=Nc1cccc(C(F)(F)F)c1 | 6% | 13% | 91% (active) | 97% (active) | 97% (active)
CCCCCCCCCCCCCCCCCN | -31% | -24% | 14% | 95% (active) | 94% (active)
CCN(CC)c1cccc(Nc2nc3ccccc3s2)c1 | 7% | 7% | 7% | 7% | 7%
COc1ccc2nc(N/N=C/c3sccc3C)cc(C)c2c1 | -50% | -19% | -21% | 97% (active) | 90% (active)
Cc1ccc(Nc2n[nH]c(=S)s2)cc1C | -33% | -29% | -17% | 65% | 89% (active)
[O-]c1c2cc(-[n+]3c(-c4ccccc4)cc(-c4ccccc4)cc3-c3ccccc3)cc1COCCOCCOCCOCCOC2 | 1% | 1% | 1% | 9% | 81% (active)
